This is part of a sample that, as a whole, favours compounds with a hit. Of some 83,000 tested, about 20% had one in any assay.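 Cells were grown in 96-well plates and exposed to the test compound at a single concentration for 48 hours; results are reported as percent growth, with values below 10 considered active.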 Calls of active or inactive are those of the source.
These compounds were tested on NCI-H322M lung (assay: NCI-60 one-dose screen, 48 h (100 = growth as untreated, 0 = no growth, -100 = all killed)). Conditions: 10 µM.
For Cc1cccc(NC2=C(C#N)C(=O)NC3(CCCC3)S2)c1, the growth was 112% (inactive). For O=C1/C(=C\c2ccc(F)cc2)CN(C(=O)c2ccccc2)C/C1=C\c1ccc(F)cc1, the growth was 73.6% (inactive). For COc1cc(-c2cc(/C=C3\C(=O)Nc4ccccc43)[nH]n2)cc(OC)c1OC, the growth was 68.6% (inactive). In the case of COc1cc(/C=C\c2cc(OC)c(OC)c(OC)c2)cc(NS(=O)(=O)c2ccc(Cl)cc2)c1OC, the growth is reported as 48.7% (inactive). In the case of S=C1SCC(c2ccccc2)S1 (stereo not given), the growth is reported as 111% (inactive). For CCN(CC)Cc1cc(Nc2ccnc3cc(Cl)ccc23)ccc1OC, the growth was 99% (inactive). In the case of COC(=O)C(C(C[N+](=O)[O-])c1ccccc1)=P(c1ccccc1)(c1ccccc1)c1ccccc1 (stereo not given), the growth is reported as 94.3% (inactive). In the case of O=S(=O)(NCCCNc1nccc(-c2c(-c3ccc(F)cc3)nc3sccn23)n1)c1ccc2ccccc2c1, the growth is reported as 49.6% (inactive). With CC(=O)N1N=C(c2ccc(Cl)cc2)CC1c1sc(Cl)nc1Cl (stereo not given) the growth was 62.9% (inactive). With O=c1[nH]c2ccc(Cl)cc2c2ccccc12 the growth was 42.5% (inactive). With COc1ccc(NC2=NC(C)(CO)CS2)cc1 (stereo not given) the growth was 102% (inactive). N#Cc1ncc(Br)c(NC2CCCCCC2)n1 was tested, and the growth was 105% (inactive). O=C(Nc1cccc(-n2cc(-c3ccncc3)c(-c3cc(O)cc(Cl)c3)n2)c1)Nc1ccc(Cl)c(C(F)(F)F)c1 was tested, and the growth was 45% (inactive). In the case of Nc1ncn(C2OC(CO)C(O)C2O)c(=O)n1 (stereo not given), the growth is reported as -0.0643% (active). For O=C(Nc1nc(-c2ccccc2Cl)cs1)c1cc(-c2ccc(Cl)cc2)nc2ccc(Cl)cc12, the growth was 90.8% (inactive).

— PubChem BioAssay (NCI)
